60 compounds from PubChem BioAssay AID493012 (Sanford-Burnham Center for Chemical Genomics, 2011) can be followed below.

In all, about 330,000 compounds went through this assay and about 930 (0.28%) were called active.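 How the source made its calls: active means inhibition of at least 40% at 20 µM, with no more than 30% in the related APOBEC3A deaminase screen; inactive means the rest.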 Shown is part of a subset that was picked to be rich in actives.

One may read the inhibition as the change of the read-out against control, counted positive when it falls.

DNA dC->dU-editing enzyme APOBEC-3G (Homo sapiens), sequence (Q9HC16 whole entry, looked up): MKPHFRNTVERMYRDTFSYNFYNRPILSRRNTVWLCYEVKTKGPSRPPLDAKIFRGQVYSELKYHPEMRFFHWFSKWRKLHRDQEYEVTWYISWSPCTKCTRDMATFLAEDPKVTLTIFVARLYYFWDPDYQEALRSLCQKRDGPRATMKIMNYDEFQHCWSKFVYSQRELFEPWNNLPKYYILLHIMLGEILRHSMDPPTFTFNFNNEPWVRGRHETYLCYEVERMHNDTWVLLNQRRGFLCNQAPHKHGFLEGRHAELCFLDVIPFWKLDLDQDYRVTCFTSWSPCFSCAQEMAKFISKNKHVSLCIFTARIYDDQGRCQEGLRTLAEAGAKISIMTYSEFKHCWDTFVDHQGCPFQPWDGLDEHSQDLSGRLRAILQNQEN

The assay concerns the target DNA dC->dU-editing enzyme APOBEC-3G (Homo sapiens) (UniProt Q9HC16). In words: inhibition of human A3G ssDNA deamination – biochemical, fluorescence, single-stranded DNA substrate, uHTS, primary screen (AID 493012).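 Further: plate controls were DMSO wells with A3G for no effect and wells lacking A3G enzyme for full effect.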 To be noted: recombinant A3G, ssDNA deamination FAM/TAMRA fluorescence; at 20 µM; stronger effect = higher value.
In the case of `Cc1cc(-c2ccccc2)nc(N2CCC(C(=O)NC34CC5CC(CC(C5)C3)C4)CC2)n1`, the inhibition is -9.15% (inactive).

As to `COC(=O)c1cccc(N2C(=O)C3C4C=CC(CC4)C3C2=O)c1` (stereo not given), the inhibition is -6.25% (inactive). Then `COc1ccc2[nH]c(=S)cc(C)c2c1`, with 45.8% (active); and `COc1ccc(CNC(=O)C(=O)N2CCC3(CC2)OCCN3S(=O)(=O)c2ccc(C)cc2)cc1`, with -5.73% (inactive); and `CCCCCCCCn1c2c(c(=N)c3c1CCC3)CCCC2`, with -6.25% (inactive). On to `COc1ccc(OCc2n[nH]c(=S)n2N)cc1`, for which the inhibition was 59.6% (active). The figure for `Cc1ccsc1/C=N/n1c(=S)[nH]nc(C)c1=O` is -0.898% (inactive). `O=C(Cc1ccc(Br)cc1)NCCc1ccccc1`: the inhibition was -5.45% (inactive). Turning to `Cn1c(N)cc(-c2ccc(F)cc2)c(C#N)c1=O`, the inhibition is -8.38% (inactive). The figure for `CCn1cc(C(=O)NCC(=O)NC(C)(C)CO)c(=O)c2cc3c(cc21)OCO3` is 5.44% (inactive).

As to `S=c1[nH]nc(Nc2ccccc2)s1`, the inhibition is 42.7% (active). `S=c1[nH]nc(NCCc2ccccc2)s1`: the inhibition was 43.1% (active). The figure for `CCCc1nc2c(c(=O)c3ccccc3n2C)c(=O)n1C1CCCCCC1` is 2.29% (inactive). In the case of `CCCCn1c(N)c(N(CCOC)C(=O)c2sc3ccccc3c2Cl)c(=O)[nH]c1=O`, the inhibition is -7.98% (inactive). As to `CCC1Sc2ccc(S(=O)(=O)CCC(=O)NCc3cccs3)cc2NC1=O` (stereo not given), the inhibition is -2.6% (inactive). Turning to `S=c1[nH]nc(-c2cccs2)n1/N=C/c1cn(-c2ccccc2)nc1-c1ccc(Cl)cc1`, the inhibition is -2.77% (inactive). For `CC(=O)Nc1ccc(S(=O)(=O)NCCC(=O)N2CCN(c3ccccc3Cl)CC2)cc1`, the inhibition was -2.43% (inactive). `COc1ccc(C2=NO[C@@H]3C(=O)N(Cc4ccccc4)C(=O)[C@H]23)cc1OC`: the inhibition is -9.52% (inactive).

With `Cc1cc(-c2n[nH]c(=S)n2/N=C/c2ccco2)n[nH]1`, the inhibition is 44.7% (active). The figure for `N#CCC(=O)Nc1ccc(C(=O)OCC(=O)Nc2sc3c(c2C#N)CCCC3)cc1` is -9.04% (inactive).

`COc1ccc(-n2nc(C(=O)NCC(=O)Nc3cccc(C)n3)c3ccccc3c2=O)cc1`: the inhibition is -3.64% (inactive). Regarding `O=C(CCn1c(=O)oc2ccccc21)Nc1ccon1`, the inhibition is -6.36% (inactive). Consider `S=c1[nH]ccn1-c1ccc(Cl)cc1`, for which the inhibition is 69.9% (active). The figure for `Nc1c(NCCc2ccccc2)c2ccccc2oc1=O` is -2.86% (inactive); for `CCCCCC(O)c1cccc(OCc2ccc3ccccc3n2)c1` (stereo not given) it is -6.99% (inactive).

`CC1c2nc3ccccc3n2C(CC(=O)NCCCN2CCOCC2)C(=O)N1Cc1ccccc1` (stereo not given): the inhibition was -9.69% (inactive). Take `Cc1ccc(S(=O)(=O)CC(=O)Nc2sc(C)c(C)c2C(N)=O)cc1`: the inhibition was 19.4% (inactive). The figure for `N#Cc1c(Cl)nc(-c2cccnc2)nc1-c1ccccc1` is -2.3% (inactive); for `CN(C(=O)c1cccc(NC(=O)Cc2cccc([N+](=O)[O-])c2)c1)C1CCCCC1` it is -1.19% (inactive). The figure for `O=C(C1CC(=O)N(C2CCCCC2)C1)N1CCN(c2ccccc2)CC1` (stereo not given) is -5.67% (inactive); for `Cc1ccc(NC(=O)c2sc3nc(N)c(C#N)cc3c2N)cc1` it is 53.5% (active); for `O=C(CSc1nccc(=O)[nH]1)Nc1ccc(N2CCOCC2)c(Cl)c1` it is 1.54% (inactive). As for `O=C(CSc1ncccn1)NCCc1ccccc1`, the inhibition was -0.062% (inactive).

In the case of `CCn1c(CNS(=O)(=O)c2ccc(Cl)cc2)n[nH]c1=S`, the inhibition is 30.3% (inactive). Consider `COc1ccc(C2(C)ON(c3ccccc3C(F)(F)F)C2=O)cc1` (stereo not given), for which the inhibition was -6.81% (inactive).

Take `CCOc1cc(C(=S)N2CCOCC2)ccc1O`: the inhibition was 51.9% (active). With `Cc1ccc(N2C(=O)CC(Sc3ncn[nH]3)C2=O)cc1` (stereo not given), the inhibition is 28% (inactive).

As to `COC(=O)c1c(C)c(C)nc(N)c1C#N`, the inhibition is -1.41% (inactive). Consider `Cc1nc([N+](=O)[O-])nn1C12CC3CC(CC(Br)(C3)C1)C2`, for which the inhibition is 59.1% (active).

As to `CC(C(=O)O)n1cnc2sc3c(c2c1=O)CCCC3` (stereo not given), the inhibition is -3.08% (inactive). On to `O=C(Cc1ccccc1)NNC1CC(=O)N(c2ccc(Br)cc2)C1=O` (stereo not given), for which the inhibition was 4.82% (inactive). In the case of `CCNC(=O)CC1C(=O)N(c2ccc(F)cc2)C(=O)N1CCc1sccc1C` (stereo not given), the inhibition was -6.98% (inactive).

Consider `CCN(CC)S(=O)(=O)c1cccc(-c2n[nH]c(=S)n2/N=C/c2ccc(C(=O)OC)cc2)c1`, for which the inhibition is -5.7% (inactive). The figure for `Cc1n[nH]c(=S)n1/N=C/c1ccc(Br)o1` is 40.4% (active); for `O=C1CC(N2CCN(c3ccc(F)cc3)CC2)C(=O)N1c1ccccc1` (stereo not given) it is -7.4% (inactive); for `CCOC(=O)C1=C(c2ccccc2)NC(=O)NC1c1cc(OCC)c(O)c([N+](=O)[O-])c1` (stereo not given) it is -2.96% (inactive). Regarding `Cn1c2ccccc2c(=O)c2c(=O)n(Cc3ccco3)c(COc3ccccc3)nc21`, the inhibition is 52.8% (active). On to `Fc1ccc(/C=N/n2c(COc3ccccc3)n[nH]c2=S)cc1`, for which the inhibition is 13.5% (inactive). As to `COc1ccc(NC(=O)c2sc(N3CCOCC3)nc2-c2ccccc2)c(OC)c1`, the inhibition is -6.69% (inactive). The figure for `COc1cccc(NC(=O)c2nn(C34CC5CC(CC(C5)C3)C4)cc2[N+](=O)[O-])c1` is 0.433% (inactive); for `CCOC(=O)c1sc(=S)n2c1[nH]c(=O)c1ccc(C(=O)OC)cc12` it is 41.3% (active). Turning to `CCOC(=O)C1CCN(S(=O)(=O)c2cc(F)ccc2OC)CC1`, the inhibition is -1.04% (inactive). The figure for `CC1CCc2sc3nc(N4CCN(CCO)CC4)n4ncnc4c3c2C1` (stereo not given) is -8.25% (inactive); for `CN(c1ccccc1)S(=O)(=O)c1ccc(Cl)c(C(=O)NCCc2c[nH]c3ccccc23)c1` it is -7.53% (inactive).

In the case of `Cc1sc(NC(=O)c2ccc3ncsc3c2)c(C(N)=O)c1C`, the inhibition was -14.1% (inactive).

For `CCn1c(CSCc2c(Cl)cccc2Cl)n[nH]c1=S`, the inhibition is 11.9% (inactive). Then `COc1ccc(-c2nc(SCC(=O)N3CCCC3)n[nH]2)cc1`, with -17.7% (inactive); and `CC1=C/C(=N\OS(=O)(=O)c2ccccc2)C=CC1=O`, with 71.9% (active). The figure for `Cc1ccc(NCc2n[nH]c(=S)n2-c2ccccc2)cc1Cl` is 10.6% (inactive); for `COC(=O)c1ccc2c(=O)n(CCN3CCOCC3)c(SCC(=O)Nc3cccc(OC)c3)nc2c1` it is -3.78% (inactive).
